# Hits are enriched below; roughly 4.3% of the tested compounds scored in any of these assays.
# MCF10A rerep = inducers of DNA re-replication in MCF 10A breast cells | MCF 10A DNA re-replication, Hoechst nuclear intensity, 48 h | Potency, µM (top dose mostly 46.1 µM), inactives show top-dose activity, positive = re-replication, hits mostly activators | 350,000 tested, 2.9% active | AID 624296; further: potency means the concentration at half of the fitted maximal effect; % of control where 0% means no effect; nearly all actives have a fitted effect of over 50% in size
# uPA surface inh = blocks generation of uPA at the cell surface; cell surface uPA generation assay, qHTS; Potency, µM (highest dose often 38.3 µM), without a hit: top-dose activity change, negative = inhibition, usual class: inhibitors; 330,000 tested, 0.31% active; AID 540303; active means well fitted inhibition curve with a large enough effect; inconclusive means small, poorly fitted or top-dose-only effect; inactive means no such curve, though single readings can be large or run the other way; tested in mouse RAW 264.7 cells; further: potency means the concentration at half of the fitted maximal effect; on the % scale 0 is the no-effect control and ±100 the full control effect; nearly all actives have a fitted effect of over 55% in size
# Giardia kill = Giardia lamblia killing; Giardia lamblia trophozoite viability; 340,000 tested, 0.15% active; activity change, % at 7.66 µM, hits read low; AID 540267; in the data active means activity change below about -80%; inconclusive means between about -30% and that limit;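 further: parasites exposed to compound for two days anaerobically before the ATP read; on the % scale 0 is the no-effect control and ±100 the full control effect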
#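 Compounds were tested on trophozoites seeded at 100 cells/well and held 48 hrs at 37 deg C anaerobically. An ATP-based luminescent kit measured the remaining live cells.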
# SW480 rereplic = inducers of DNA re-replication in SW480 colon cancer cells | SW480 DNA re-replication, Hoechst DNA content imaging, 48 h | Potency, µM (doses to about 46.1 µM), inactives show at the top dose re-replication activation, hits mostly activators | 340,000 tested, 1.8% active; further: potency means the concentration at half of the fitted maximal effect; % of control where 0% means no effect; nearly all actives have a fitted effect of over 55% in size
#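 250 cells/well; 23 nL cpd via pin tool; 48 hr, 37 C, 5% CO2; Hoechst 40 min; imager read of total nuclear intensity, ex 405/em 500-530 nm.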
# * marks the source's active call; other numbers are inactive results; ? = inconclusive; . = no result given; ! = not confirmed by another sample. Unless noted, the call rests on the fitted dose curve; in most records, active means well fitted activation curve with a large enough effect; inconclusive means small, poorly fitted or top-dose-only effect; inactive means no such curve, though single readings can be large or run the other way.
SMILES,MCF10A rerep,uPA surface inh,Giardia kill,SW480 rereplic
Cc1cccn2c(=O)c3cc(C(=O)NC4CCCCC4)c(=N)n(CCN4CCOCC4)c3nc12,?,-16%,21,?
Cc1ccc(Sc2c([N+](=O)[O-])c(=O)n(C)c3ccccc23)cc1,5.8µM*,?,-26,4%
CCCn1nnnc1NCc1ccccc1OCc1ccc(F)cc1,23µM*,3%,5,?
Cc1[nH]c(C)c(Cl)c(=O)c1Cl,0%,.,.,-8%
N#Cc1ccc(-c2csc(NNC(=O)c3ccc(Br)cc3)n2)cc1,?,-5%,-7,5.2µM*
CCOC(=O)N1CCN(c2nc(-c3ccccc3)c3cc(C)ccc3n2)CC1,4.1µM*,5%,-23,?
Nc1c(S(=O)(=O)c2ccccc2)c2nc3ccccc3nc2n1Cc1ccco1,?,5%,-2,?
CCC(C)N(C)Cc1cccc(C2(O)CCN(S(=O)(=O)c3ccc(F)c(C)c3)CC2)c1 (stereo unspecified),15µM*,-7%,-4,?
CC[C@]1(O)C[C@H]2CN(CCc3c([nH]c4ccccc34)[C@@](C(=O)OC)(c3cc4c(cc3OC)N(C=O)[C@H]3[C@@](O)(C(=O)OC)[C@H](OC(C)=O)[C@]5(CC)C=CCN6CC[C@]43[C@@H]65)C2)C1,?,.,.,0.3µM*
CC(C)(C)c1ccc(C(=O)Nc2nnc(SCC(=O)NCC3CCCO3)s2)cc1 (stereo unspecified),11%,0.89µM*,-93*,1%
CC(C)c1ccc(O)c(NC(=O)c2ncn[nH]2)c1,-2%,-3%,-8,-3%
COc1ccc(N=C2C(=O)N3c4c(cccc42)C(C)=CC3(C)C)cc1,21µM*,-18%,?,21µM*
CCc1cccc(N=c2c([N+](=O)[O-])nn(-c3ccc4c(c3)OCCO4)n2O)c1,0%,-9%,?,3%
N#Cc1c(C(F)(F)F)cc(-c2ccc(F)cc2)[nH]c1=O,21µM*,1%,10,452%
CCOC(=O)COC(=O)c1ccc(Oc2cc(C)nc(SC)n2)cc1,6%,-7%,-7,-5%
O=C1N/C(=N/c2ccccn2)SC1Cc1ccccc1 (stereo unspecified),22%,3%,-8,?
COc1cc(CN(C2CC2)S(=O)(=O)c2ccccc2Br)cc(OC)c1,?,0%,-4,?
CC(C)(C)OC(=O)N(CCc1ccccc1)Cc1ccccc1OCc1ccc(NC(=O)C2CCC2)cc1,6.5µM*,-7%,11,?
CCOc1ccccc1C(=O)Nc1ccc2nc(N3CCN(c4ncccn4)CC3)cc(C)c2c1,8.2µM*,0%,?,?
OC(CNCc1ccccc1C(F)(F)F)C(F)(F)F (stereo unspecified),28%,3%,-10,?
COc1ccc(N2C(=O)c3ccccc3NC2c2ccc(OC)c(COc3ccc(NC(C)=O)cc3)c2)cc1 (stereo unspecified),.,.,-13,.
O=C(CSc1nc(=O)n2ccccc2n1)Nc1ccc2c(c1)OCO2,0%,-7%,11,-86%
COc1ccc(C2CC(c3ccc(OC)cc3O)=NN2C(=O)c2ccccc2)cc1 (stereo unspecified),?,8%,9,3%
Cc1c(NC(=O)C(C)Oc2cccc(F)c2)c(=O)n(-c2ccccc2)n1C (stereo unspecified),-5%,10%,39,23µM*
COC(C/C=C/[C@H](O)[C@@H](C)OCc1ccccc1)OC,20%,4%,-1,-1%
SMILES,MCF10A rerep,uPA surface inh,Giardia kill,SW480 rereplic
COc1ccccc1NC(=O)N(Cc1cccs1)Cc1cc2cc3c(cc2[nH]c1=O)OCO3,21µM*,-11%,10,?
O=C(Cn1cnc2c(OCc3ccccc3)ncnc21)NCCCc1ccccc1,-1%,-18%,?,0%
COc1ccc(-c2cc(C(=O)c3c(N)n(C)c(=O)n(C)c3=O)c3ccccc3n2)cc1OC,-4%,19%,22,8%
CN(Cc1ccccc1F)c1nc(-c2cccs2)nc2ccccc12,13µM*,-3%,-16,?
CCOc1ccc(S(=O)(=O)N2CCCCC2)cc1NC(=O)Cc1cccs1,1%,-3%,-3,-2%
CCCCOc1cc(C(=O)NCCN(CC)CC)c2ccccc2n1,12µM*!,?,-12,-49%
C=C1CCN(C(CC(C)C)C(=O)O)S(=O)(=O)c2ccccc21 (stereo unspecified),.,.,-6,.
O=C(CSc1cccc2cccnc12)N/N=C/c1ccncc1,-5%,19%,4,1.8µM*
COC1=C(OC)C(=O)C(C/C=C(\C)CC/C=C(\C)CC/C=C(\C)CC/C=C(\C)CC/C=C(\C)CC/C=C(\C)CC/C=C(\C)CC/C=C(\C)CC/C=C(\C)CCC=C(C)C)=C(C)C1=O,0%,.,.,1%
O=C1C=C(c2cccc(Cl)c2O)C[C@@H](c2ccc(Cl)cc2)C1,9%,9%,-6,-5%
CC(C)(C)C(=O)Nc1nnc(SCc2ccc(F)cc2)s1,-1%,0%,-2,-15%
O=C(Nc1c(-c2ccccc2)nc2ccccn12)c1ccccc1F,-3%,-9%,1,-3%
CC(=O)C1=C(O)C(=O)N(c2ccc(Br)cn2)C1c1ccccc1[N+](=O)[O-] (stereo unspecified),12%,1%,-3,-13%
Cc1cccn2c(=O)c3cc(C(=O)NC(C)c4ccccc4)c(=N)n(CCCn4ccnc4)c3nc12 (stereo unspecified),21µM*,-3%,-9,16µM*
CC1(C)CCC(C)(C)c2cc(NC(=O)c3ccc(C(=O)O)cc3)ccc21,-3%,.,.,-3%
CC1CCN(C(=O)CCCl)c2ccccc21 (stereo unspecified),0%,3%,-9,-1%
COc1ccc(-c2cc(C(=O)Nc3cc(C)nn3-c3ccccc3)no2)cc1,4%,3%,4,5%
Oc1cccc2ccc(Nc3ccccn3)nc12,5.8µM*,-10%,-4,?
COc1cc(-c2nnc(NC(=O)CCS(=O)(=O)c3ccccc3)o2)cc(OC)c1OC,18µM*,6%,5,?
COc1cc(Br)cc(/C=C/c2ccc3cccc(O)c3n2)c1OC,5%,8%,-17,-8%
CN(C)S(=O)(=O)N1CCN(CC(O)COc2ccc(-c3ccccc3)cc2)CC1 (stereo unspecified),23µM*,-4%,20,6%
Cc1nn2c(N3CCOCC3)cc(C(C)(C)C)nc2c1-c1ccccc1,2%,4%,-20,?
c1ccc(N2N=C(c3cccs3)CC2c2ccco2)cc1 (stereo unspecified),8.2µM*,0%,-12,8.2µM*
O=S(=O)(Nc1cccc2cccnc12)c1cccs1,.,.,-13,.
Cn1c(C=O)c(-c2ccc3c(c2)OCCO3)c2ccccc21,16µM*,-4%,-2,4%
CC(C)=NOc1nc(N2CCOCC2)nc(N2CCOCC2)n1,-17%,0%,8,1%
COc1cc(/C=N/NC(N)=S)ccc1OCC(=O)Nc1ccc(C)c(C)c1,15µM*,-1%,9,?
C=CC[C@@H](CC(=O)N(CCO)Cc1ccccc1)C(=O)N[C@H](COC(=O)[C@@H](CC=C)CC(=O)OC(C)(C)C)Cc1c[nH]c2ccccc12,10µM*,?,-13,8%
COc1ccc(C(=O)N2CCN(c3cccc(Cl)c3)CC2)cc1S(=O)(=O)NC1CC1,23µM*,?,25,24%

# Screening data from PubChem BioAssay.
